The subject of the test is HL-60(TB) leukemia. The test is described as follows: NCI-60 one-dose screen, 48 h (100 = growth as untreated, 0 = no growth, -100 = all killed). To be noted: 10 µM unless noted.

SMILES strings stand for the structures. Compounds without any hit were thinned out: in the full panel of roughly 83,000, 20% have a hit.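 Treatment: one concentration, 48 hours, 96-well format. Scoring: percent growth, with anything below 10 considered active.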 Values without a mark were called inactive. Calls of active or inactive are those of the source.

As for `Cn1c2ccccc2c2c3[nH]c(=O)[nH]c(=O)c3c3c4ccccc4n(C)c3c21`, the growth was 48.9%.

On to `O=S(=O)(NCCNc1nccc(-c2c(-c3ccc(F)cc3)nc3sccn23)n1)c1ccc(F)cc1`, for which the growth was 117%. For the compound `CC(=O)NCCN`, the growth was 103%. Under `O=C1COCCN1c1ccc(Nc2nc(Cl)nc(N3CCOCC3)n2)cc1` stands 90.5%; under `CC(C)(C)CC(C)(C)NCc1cc(C(C)(C)C)cc(CNC(C)(C)CC(C)(C)C)c1O`, -33.8% (active); under `Cc1nc2c(nnn2-c2ccccc2)c2nc(-c3ccc(Cl)cc3)oc(=O)c12`, 98.8%. Under `COc1ccc(CCn2cncc2-c2c[nH]c3ccccc23)cc1` stands 93.5%. The figure for `CC[n+]1c(/C=C/C=C2\N(C)c3ccccc3C2(C)C)sc2ccccc21` is -30.3% (active); for `O=C1C(Cl)=C(Nc2ccc(S(=O)(=O)c3ccc(NC4=C(Cl)C(=O)c5ccccc5C4=O)cc3)cc2)C(=O)c2ccccc21` it is 32.7%. For `CN(C)CCCn1c2c(c3ccc(-c4ccn[nH]4)cc3c1=O)C(=O)c1ccccc1-2`, the growth is -7.99% (active). The figure for `Cc1ccc(S(=O)(=O)CCCl)cc1` is 91.7%; for `CN1CCN(c2ccc3c(c2)nc(NNC(=O)c2cnccn2)c2cccn23)CC1` it is -9.26% (active). With `CC(=O)c1ccc(C)cc1`, the growth was 93.4%. Under `COc1cc2c(cc1OC)-c1ccc3cc4c(cc3c1N(CCN(C)C)C2)OCO4` stands -33.9% (active); under `COc1cccc(-c2nc3sccn3c2-c2ccnc(NCCCNS(=O)(=O)c3ccccc3)c2)c1`, -12.4% (active); under `O=C(Nc1ccc(-n2ccc3c(NC(=O)c4ccccc4)nccc32)cc1)c1ccc(Cl)c(C(F)(F)F)c1`, 25.7%. Under `CCCCCCCCCCCCSC1=CC(=O)C=CC1=O` stands -32.3% (active); under `C=CC(C)(O)CC/C=C(\CO)C(=O)OC1C(C)OC(O[C@](C)(C=C)CC/C=C(\CO)C(=O)O[C@H]2C[C@@]3(C(=O)OC4OC(CO)C(O)C(O)C4OC4OC(C)C(OC5OC(CO)C(O)C5O)C(OC5OC(CO)C(O)C(O)C5O)C4O)C(CC2(C)C)C2=CCC4[C@@]5(C)CC[C@H](OC6OC(COC7OC(C)C(O)C(O)C7OC7OCC(O)C(O)C7O)C(O)C(O)C6NC(C)=O)C(C)(C)C5CC[C@@]4(C)[C@]2(C)C[C@H]3O)C(O)C1O` (stereo not given in full), -52.5% (active). Take `CC1(C)CC[C@]2(C(=O)O)CC[C@]3(C)C(=CC[C@@H]4[C@@]5(C)C[C@@H](Cc6cn([C@@H]7O[C@H](CO)[C@@H](O)[C@H](O)[C@H]7O)nn6)[C@H](O)C(C)(C)[C@@H]5CC[C@]43C)[C@@H]2C1`: the growth is 93.4%. With `COC(=O)CCCCCCCCC1(C)C=CC(C(C)O)=CC1` (stereo not given), the growth is 99.4%. The figure for `O=S(=O)(NCCCNc1nccc(-c2c(-c3cccc(O)c3)nc3occn23)n1)c1ccc(Cl)cc1` is 56.1%; for `CC(C)(CO)N(CCO)CCO` it is 103%; for `C=CCN1C(=O)/C(=C/C(=O)OC)S/C1=N\NC(=O)c1cc2ccc1/C=C\c1ccc(cc1)/C=C\2` it is 91.8%.

Consider `O=C1C=CC(=O)N1c1ccc2c(c1)Cc1cc(F)ccc1-2`, for which the growth was 63%. The figure for `O=C(NCc1ccc(Cn2c(=O)sn(-c3ccccc3)c2=O)cc1)OCc1ccc2c(Br)cc(Br)c(O)c2n1` is -41.3% (active). Under `NC1=Nc2cc(OCCCN3Cc4ccccc4C3)c(OCC3CC3)cc2C12CCCC2` stands 62.5%.

In the case of `COc1cc(C(=O)c2c(N)ncn2-c2ccccc2)cc(OC)c1OC`, the growth is 77.5%.

For `CCOC(=O)c1c[nH]n2c(=S)ncnc12`, the growth was 91.2%.

Take `NNC(=O)NO`: the growth was 94.4%. The figure for `Cc1ccccc1OCC(O)COc1ccccc1C` is 128%; for `CCC(=O)Nc1ccccc1C#C/C=C\C#Cc1ccccc1C(F)(F)F` it is 17.3%; for `O=c1c2ccccc2c(=O)c2c1sc1c(=O)c3ccc(O)cc3c(=O)c12` it is -30.6% (active). Consider `CCN(CC)CC(=O)Nc1ccc2ncnc(Nc3ccc(Oc4cccc(F)c4)c(Cl)c3)c2c1`, for which the growth is 16.2%. The figure for `Cc1cc2c(-c3nc4ccccn4c3Nc3cccc4ccccc34)c(O)c(O)cc2c(O)c1-c1c(C)cc2c(-c3nc4ccccn4c3Nc3cccc4ccccc34)c(O)c(O)cc2c1O` is 28.6%; for `O=C(N/N=C/[C@H](O)[C@@H](O)[C@@H](O)[C@H](O)CO)c1ccc(NC(=O)c2cccnc2)cc1` it is 101%.

Source of the values: PubChem BioAssay (NCI).
